Source: PubChem BioAssay (NCATS)
Values joined by “and” are separate entries in the source; they are usually repeats but may differ in a detail not shown here. Equal values may be shown once. Records with an inconclusive call do not appear. Active and inactive are the calls of the source. Unless noted, the call rests on the fitted dose curve; in most records, active means well fitted curve in the direction sought with a large enough effect; inconclusive means small, poorly fitted or top-dose-only effect, or another doubt; inactive means no such curve, though single readings can be large; an effect the other way counts as inactive or inconclusive.

Experiments:
[1] = Validation of Assay for Modulators of Lamin A Splicing (AID 1459; active means well fitted curve in the direction sought with a large enough effect in the signal ratio; the % refers to the signal ratio;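 further: cells exposed to compound for two days before reading; 0% is about no effect; ratio rise marks activators and ratio drop marks inhibitors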)
How it was run: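 S3 HeLa stably expressing lamin A-EGFP splicing minigene and DsRed2, 600 cells/well in Opti-MEM with 2% FBS, treated 48 h at 37C; laser-scanning cytometry gives GFP/RFP total intensity ratio; ancitabine positive control, 0.5% DMSO vehicle.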

[2] = qHTS Assay for Lipid Storage Modulators (AID 1519; calls by dose curve); settings: Drosophila S3 cells, BODIPY lipid droplet/cell ratio, laser cytometry, cells loaded with oleic acid
How it was run: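 Cells seeded at 5,000 per well were treated with compounds over a concentration series and loaded with oleic acid (400 uM, as added). Lipid droplet fluorescence (488 nm excitation, 500-530 nm channel) was read by laser-scanning cytometry and normalized to 20 uM Triacsin C.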

[3] = molecular target: DNA repair nuclease/redox regulator APEX1 (Homo sapiens) (UniProt P27695); experiment: qHTS Validation Assay for Inhibitors of the Human Apurinic/apyrimidinic Endonuclease 1 (APE1) (AID 1705;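 further: TAMRA fluorescence gain over two minutes as APE1 cuts a quenched THF abasic duplex; on the % scale 0 is the no-effect control and ±100 the full control effect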)
Sequence of DNA repair nuclease/redox regulator APEX1 (Homo sapiens) (P27695 whole entry, looked up): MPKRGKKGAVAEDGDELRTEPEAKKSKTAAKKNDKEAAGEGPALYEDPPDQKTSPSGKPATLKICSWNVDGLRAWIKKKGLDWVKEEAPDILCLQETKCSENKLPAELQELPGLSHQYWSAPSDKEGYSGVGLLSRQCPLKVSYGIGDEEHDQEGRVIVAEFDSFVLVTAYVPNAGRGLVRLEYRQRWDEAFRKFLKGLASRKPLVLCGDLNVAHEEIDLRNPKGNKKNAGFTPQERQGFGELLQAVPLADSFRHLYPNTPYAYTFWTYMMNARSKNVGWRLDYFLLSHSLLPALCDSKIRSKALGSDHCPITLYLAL
How it was run: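 Fluorogenic double-stranded THF abasic-site substrate (5'-TAMRA/3'-BHQ-2), 50 nM final. Enzyme preincubated with compound 15 min at room temperature, then substrate added. Kinetic fluorescence (ex 525/em 598 nm) read three times at 60 s intervals; activity taken as third-minus-first read difference.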

[4] = Counterscreen for APE1 Inhibitors: Fluorescent Dye Displacement Validation Assay (AID 1707);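 further: plate controls were ThO with dsDNA and no compound for no effect and ThO without dsDNA for full effect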
How it was run: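 Loss of Thiazole Orange fluorescence marks promiscuous DNA binders. The dye (250 nM) is mixed with 50 nM abasic-site dsDNA in pH7.5 Tris buffer containing MgCl2, then compounds are added and emission is read once.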

[5] = molecular target: Endonuclease 4 (Escherichia coli (strain K12)) (UniProt P0A6C1); experiment: Counterscreen for APE1 Inhibitors: qHTS Validation Assay for Inhibitors of Endonuclease IV (AID 1708); further: on the % scale 0 is the no-effect control and ±100 the full control effect
How it was run: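 The reaction buffer contained 50 mM Tris-HCl pH 7.5, 50 mM NaCl, 2 mM MgCl2, 1 mM DTT and 0.01% Tween-20. Incision of a 50 nM fluorophore/quencher THF substrate by 2 nM enzyme was measured kinetically.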

[6] = qHTS for differential inhibitors of proliferation of Plasmodium falciparum line 7G8 (AID 1815);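 further: parasite growth measured after three days of incubation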; further: potency means the concentration at half of the fitted maximal effect;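 on activity change, negative = inhibition: plate controls were vehicle wells for no effect and reference inhibitor wells for full effect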
[7] = qHTS for differential inhibitors of proliferation of Plasmodium falciparum line GB4 (AID 1816); settings: Potency: Plasmodium falciparum GB4 proliferation inhibition;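 further: parasite growth measured after 72 h incubation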; further: potency means the concentration at half of the fitted maximal effect;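 on activity change, negative = inhibition: 0% = vehicle DMSO and -100% = reference inhibitor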
[8] = qHTS for differential inhibitors of proliferation of Plasmodium falciparum line W2 (AID 1883); settings: Potency: Plasmodium falciparum W2 proliferation inhibition;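 further: parasites grown with compound for 72 h before lysis and staining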; further: potency means the concentration at half of the fitted maximal effect;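 on activity change, negative = inhibition: 0% = vehicle wells and -100% = control inhibitor wells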
[9] = qHTS for differential inhibitors of proliferation of Plasmodium falciparum line HB3 (AID 1886); settings: Potency: Plasmodium falciparum HB3 proliferation inhibition;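 further: parasites grown with compound for 72 h before SYBR Green readout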; further: potency means the concentration at half of the fitted maximal effect;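 on activity change, negative = inhibition: plate controls were vehicle for no effect and reference inhibitor for full effect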
[10] = molecular target: Ferritin light chain (Equus caballus) (UniProt P02791); experiment: qHTS Validation Assay for Identification of Novel General Anesthetics (AID 2323); further: on the % scale 0 is the no-effect control and ±100 the full control effect
Sequence of Ferritin light chain (Equus caballus) (P02791 2-175 limits assumed): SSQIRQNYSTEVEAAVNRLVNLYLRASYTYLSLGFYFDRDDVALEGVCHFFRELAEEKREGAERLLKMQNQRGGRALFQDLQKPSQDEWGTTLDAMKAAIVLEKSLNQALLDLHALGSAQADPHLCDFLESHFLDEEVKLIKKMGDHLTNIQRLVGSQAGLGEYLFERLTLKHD
How it was run: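 Horse-spleen apoferritin (10 uM) in PBS with 50% saturated 1-aminoanthracene; compounds pin-transferred, 10 min at room temperature. Fluorescence read at 380/535 nm, normalized to free 1-AMA and 1-AMA/apoferritin values; four-parameter Hill fit.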

[11] = molecular target: Alpha-galactosidase A (Homo sapiens) (UniProt P06280); experiment: Counterscreen for Glucocerebrosidase Inhibitors: qHTS Assay for Human alpha-Galactosidase at pH 4.5 (AID 992); further: 0% is about no effect
Sequence of Alpha-galactosidase A (Homo sapiens) (P06280 whole entry, looked up): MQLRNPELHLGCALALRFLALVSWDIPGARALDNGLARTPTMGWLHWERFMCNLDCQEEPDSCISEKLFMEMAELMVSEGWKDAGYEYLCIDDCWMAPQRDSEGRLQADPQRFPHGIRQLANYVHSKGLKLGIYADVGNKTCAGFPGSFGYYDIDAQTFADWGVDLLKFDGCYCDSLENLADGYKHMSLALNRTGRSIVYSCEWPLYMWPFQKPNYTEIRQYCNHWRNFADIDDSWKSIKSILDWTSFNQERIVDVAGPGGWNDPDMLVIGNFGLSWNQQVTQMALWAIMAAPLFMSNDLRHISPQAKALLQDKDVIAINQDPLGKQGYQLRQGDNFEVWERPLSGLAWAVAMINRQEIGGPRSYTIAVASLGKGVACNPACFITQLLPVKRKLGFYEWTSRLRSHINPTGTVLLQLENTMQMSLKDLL
How it was run: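 Each compound is preincubated briefly with 2 nM enzyme before substrate addition (80 uM); plates then sit 20 min at ambient temperature, are quenched with 1M NaOH/1M glycine, and read fluorometrically.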

[12] = molecular target: alpha-glucosidase (Oryza sativa, rice) (UniProt Q653V4); experiment: Counterscreen for Glucocerebrosidase Inhibitors: qHTS Assay for Rice alpha-Glucosidase at pH 5.0 (AID 997);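 further: 0% = full activity with enzyme and -100% = basal without enzyme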
How it was run: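 Endpoint fluorogenic assay at pH 5.0: compounds (0.7 nM to 77 uM) titrated against 4 nM rice enzyme and 400 uM 4-MU-alpha-glucoside for 20 min at room temperature; NaOH/glycine stop, read ex 365/em 440 nm, Hill-fitted AC50.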

[13] = qHTS for differential inhibitors of proliferation of Plasmodium falciparum line 3D7 (AID 1876); further: potency means the concentration at half of the fitted maximal effect
[14] = qHTS for differential inhibitors of proliferation of Plasmodium falciparum line D10 (AID 1877);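 further: parasites grown with compound for 72 h before DNA staining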; further: potency means the concentration at half of the fitted maximal effect;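 on activity change, negative = inhibition: plate controls were vehicle wells for no effect and reference inhibitor wells for full effect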
[15] = qHTS Assay for Modulators of Human Peripheral Myelin Protein 22 (PMP22) Expression/Activity (AID 1967; active means well fitted curve in the direction sought with a large enough effect in the signal ratio; the % refers to the signal ratio;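 further: 0% = untreated cells and 100% end not stated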)
How it was run: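 Mouse MSC80 Schwann cells carrying Pmp22 promoter–green click beetle luciferase plus EF-alpha–red luciferase control, dosed 24 h at 37 °C. Dual-filter luminescence, overlap-corrected; %Activity from green/red ratio normalised to untreated cells, concentration-response curves fitted.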

[16] = Cell Viability - LYMP2-024 (AID 988);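 further: cells exposed to compound for 24 hr at 37 °C; plate controls were DMSO only for no effect and 92 µM tetraoctylammonium bromide for full effect; nearly all actives have a fitted effect of over 60% in size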
How it was run: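 Cells at 2500 per well received compound for 24 hr after a 5 hr settling period. Viability was scored by CellTiter-Glo luminescence, with AC50 from Hill fits.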

[17] = Cell Viability - LYMP2-026 (AID 989);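 further: cells exposed to compound for 24 h at 37 °C; on the % scale 0 is the no-effect control and ±100 the full control effect; nearly all actives have a fitted effect of over 50% in size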
How it was run: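 Acute toxicity screen in complete culture medium, with 24 hr compound exposure at 37 C. Viability read as cellular ATP via luciferase reaction, with tetraoctylammonium bromide (6.4pM to 92 uM) as positive control.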

[18] = Cell Viability - LYMP1-002 - Assay at 24 hr (AID 993); further: on the % scale 0 is the no-effect control and ±100 the full control effect
How it was run: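 Viability was judged from intracellular ATP using a luciferase read-out, following a 24-hour compound incubation at 37 C of lymphoblastoid cells seeded at 2500 per well. Concentration-response data were fitted to the Hill equation for AC50.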

[19] = Cell Viability - LYMP1-002 - Assay at 40 hr (AID 994);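 further: 0% = DMSO only and full inhibition = 92 µM tetraoctylammonium bromide; nearly all actives have a fitted effect of over 60% in size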
How it was run: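 Concentration-dependent ATP loss after 40 hr treatment at 37 C defined toxicity; AC50 values were obtained by fitting the standard Hill equation.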

[20] = measured here: cell count channel max response
[21] = measured here: lipid channel max response

CCOC(=O)C1=C[C@]2(CC)CCCN3CCc4c(n1c1ccccc41)[C@@H]32
-25.8%: max response [2, 20]
active: Potency [6] 7.08 µM | Potency [7] 7.94 µM | Potency [8] 14.1 µM | Potency [9] 12.6 µM
inactive: outcome [1] | activity change, negative = inhibition ([2]; at 57.5 µM (top of the series)) -17.2% | outcome [3] | outcome [4] | outcome [5] | outcome [10]
-38.8%: max response [2, 21]

NC[C@H](O)c1ccc(O)c(O)c1
-21.1%: max response [2, 21]
inactive: outcome [11] | outcome [12] | outcome [1] | activity change, negative = inhibition ([2]; at 57.5 µM (top of the series)) 0.534% | outcome [3] | outcome [4] | outcome [5] | Potency [7] | Potency [13] | Potency [14] | Potency [9] | outcome [10]
-22.5%: max response [2, 20]

CCN(CC)CCCC(C)Nc1ccnc2cc(Cl)ccc12 (configuration not stated)
active: Potency [6] 2.51 µM | Potency [7] 1.78 µM | Potency [13] 0.112 µM | Potency [14] 0.316 µM | Potency [8] 2.24 µM | Potency [9] 0.282 µM
inactive: outcome [1] | outcome [3] | outcome [4] | outcome [15] | outcome [10]

O=c1[nH]cnc2[nH]ncc12
3.2% and 58%: max response [2, 20]
12.9% and 60.4%: max response [2, 21]
inactive: outcome [16] | outcome [17] | outcome [11] | outcome [18] | outcome [19] | outcome [12] | activity change, negative = inhibition ([2]; at 57.5 µM (top of the series)) 3.88% and -0.195% | outcome [3] | outcome [4] | outcome [5] | Potency [6] | Potency [7] | Potency [13] | Potency [14] | Potency [8] | Potency [9] | outcome [10]

N[C@@H]1CONC1=O
inactive: outcome [11] | outcome [12] | outcome [1] | outcome [3] | outcome [4] | outcome [5] | Potency [6] | Potency [7] | Potency [13] | Potency [14] | Potency [9] | outcome [15] | outcome [10]

NCCCC(N)(C(=O)O)C(F)F (configuration not stated)
inactive: outcome [1] | outcome [3] | outcome [4] | outcome [5] | Potency [6] | Potency [7] | Potency [13] | Potency [14] | Potency [8] | Potency [9] | outcome [10]

CCC(C)N(C)C(=O)c1cc2ccccc2c(-c2ccccc2Cl)n1 (configuration not stated)
inactive: outcome [1] | outcome [3] | outcome [4]
active: Potency [6] 7.94 µM | Potency [7] 12.6 µM | Potency [14] 11.2 µM | Potency [8] 7.94 µM | Potency [9] 12.6 µM

CCCCNc1cc(C(=O)O)cc(S(N)(=O)=O)c1Oc1ccccc1
inactive: outcome [11] | outcome [12] | outcome [1] | activity change, negative = inhibition ([2]; at 25.7 µM (top of the series)) 0.496% | activity change, negative = inhibition ([2]; at 57.5 µM (top of the series)) 9.35% and 0.368% | outcome [3] | outcome [4] | outcome [5] | Potency [6] | Potency [7] | Potency [13] | Potency [14] | Potency [8] | Potency [9] | outcome [15] | outcome [10]
0.765% and 10.7% and -18.8%: max response [2, 20]
-1.29% and 24.4% and -13.7%: max response [2, 21]

O=C1CCC(N2C(=O)c3ccccc3C2=O)C(=O)N1 (configuration not stated)
inactive: outcome [1] | activity change, negative = inhibition ([2]; at 57.5 µM (top of the series)) 4.49% and -2.08% | outcome [3] | outcome [4] | outcome [5] | Potency [6] | Potency [7] | Potency [13] | Potency [14] | Potency [8] | Potency [9] | outcome [15] | outcome [10]
6.67% and -27.8%: max response [2, 20]
12.7% and -27.8%: max response [2, 21]

O=C(O)COCCN1CCN(C(c2ccccc2)c2ccc(Cl)cc2)CC1 (configuration not stated)
13.6%: max response [2, 21]
4.08%: max response [2, 20]
inactive: activity change, negative = inhibition ([2]; at 57.5 µM (top of the series)) 5.98%

Cc1ccc(N(CC2=NCCN2)c2cccc(O)c2)cc1
inactive: outcome [11] | outcome [12] | outcome [1] | activity change, negative = inhibition ([2]; at 25.7 µM (top of the series)) 1.77% | activity change, negative = inhibition ([2]; at 57.5 µM (top of the series)) 11.7% and 0.54% | outcome [3] | outcome [4] | outcome [5] | Potency [14] | outcome [10]
-8.46% and 20.7% and 65.8%: max response [2, 21]
active: Potency [8] 11.2 µM
-12.1% and 5.79% and 62.4%: max response [2, 20]

CCn1cc(C(=O)O)c(=O)c2cc(F)c(N3CCNC(C)C3)c(F)c21 (configuration not stated)
inactive: activity change, negative = inhibition ([2]; at 57.5 µM (top of the series)) 5.34% | outcome [3] | outcome [4] | outcome [10]
active: Potency [13] 11.2 µM | Potency [8] 10 µM
26.1%: max response [2, 21]
16.3%: max response [2, 20]

c1ccc([C@H]2CN3CCSC3=N2)cc1
inactive: outcome [3] | outcome [4] | outcome [5] | Potency [6] | Potency [13] | Potency [14] | Potency [9]

Oc1ccc(C2CNCCc3c2cc(O)c(O)c3Cl)cc1 (configuration not stated)
active: Potency [7] 10 µM | Potency [13] 10 µM | Potency [14] 11.2 µM | Potency [8] 10 µM | Potency [9] 11.2 µM
inactive: outcome [3] | outcome [4] | outcome [5]

CC(C)C[C@H](NC(=O)[C@@H](O)[C@H](N)Cc1ccccc1)C(=O)O
inactive: activity change, negative = inhibition ([2]; at 57.5 µM (top of the series)) -0.597% | outcome [4] | outcome [5] | outcome [10]
-1.56%: max response [2, 20]
-0.689%: max response [2, 21]
active: Potency [6] 2.51 µM | Potency [7] 2.51 µM | Potency [13] 0.631 µM | Potency [14] 2.82 µM | Potency [8] 1 µM | Potency [9] 3.55 µM

OC(CN1CCC(Cc2ccc(F)cc2)CC1)c1ccc(Cl)cc1 (configuration not stated)
active: Potency [6] 0.501 µM | Potency [7] 0.355 µM | Potency [13] 1.26 µM | Potency [14] 2.51 µM | Potency [8] 0.282 µM | Potency [9] 1.41 µM
inactive: outcome [11] | outcome [12] | outcome [3] | outcome [4] | outcome [5]

O=c1n(CCCN2CCN(c3cccc(Cl)c3)CC2)nc2ccccn12
20.6% and -14.9%: max response [2, 20]
37% and -15.6%: max response [2, 21]
inactive: outcome [11] | outcome [12] | activity change, negative = inhibition ([2]; at 57.5 µM (top of the series)) 10.8% and -2.4% | outcome [3] | outcome [4] | outcome [5] | Potency [13] | Potency [14] | Potency [9] | outcome [10]

C[C@]12CCC(=O)C=C1CC[C@@H]1[C@@H]2[C@@H](O)C[C@@]2(C)[C@H]1CC[C@]2(O)C(=O)CO
inactive: outcome [11] | outcome [12]
